# Data: PubChem BioAssay AID504465 (National Center for Advancing Translational Sciences (NCATS), 2011)
# In all, about 2,100 compounds went through this assay and about 210 (10%) were called active. Inconclusive results (about 53%) are left out. The call rests on the fitted dose curve; in most records, active means well fitted inhibition curve with a large enough effect; inconclusive means small, poorly fitted or top-dose-only effect, or effect the other way; inactive means no such curve, though single readings can be large or run the other way. The list shows a part of the results. Where a call stands in place of a potency, no number is given.
# Assay: IN Cell qHTS Assay for Inhibitors of the mTORC1 Signaling Pathway in MEF (Tsc2-/-, p53-/-) Cells: Sytravon; further: nearly all actives have a fitted effect of over 60% in size
# Details: phospho-rpS6 immunofluorescence, 24 h; series mostly up to 38.3 µM
# In short: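 Tsc2-/-, p53-/- MEFs (empty-vector) treated with compound 24 h at 37 degree Celsius, then fixed and stained for phospho-rpS6 Ser235/236 (Alexa-488) plus Hoechst. Reported as % positive cells, thresholds set against 7.5 nM rapamycin and DMSO wells.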
# Potency means the concentration at half of the fitted maximal effect.
row,Compound,Potency
1,CC(=O)c1ccc(C(=O)N(CCCN(C)C)c2nc3c(C)c(C)ccc3s2)cc1,14.7 µM (active)
2,CCCC1=Nc2cc(C(=O)NCCc3ccccc3)ccc2Sc2ccc(C)cc21,inactive
3,COc1ccc(NC(=O)Cn2c(=O)n(Cc3ccco3)c(=O)c3cc(OC)c(OC)cc32)cc1,14.7 µM (active)
4,CCOc1ccc(/C=C/c2nc(C#N)c(NCCCN(C)C)o2)cc1,inactive
5,Cc1cccc(Nc2nc(Nc3cccc(C)c3)nc(N3CCOCC3)n2)c1,1.47 µM (active)
6,COc1ccc2c(c1)c(=O)c(S(=O)(=O)c1ccc(Cl)cc1)cn2C,inactive
7,Cn1cc(-c2cc3n(n2)CCC(=O)N3CC(=O)NCc2ccc(Cl)cc2)c2ccccc21,inactive
8,O=C(Nc1ccc(Cl)cc1F)c1cc(S(=O)(=O)NC2CCCCCC2)ccc1F,inactive
9,C=CCc1ccc(OCc2ccc(C(=O)Nc3ccc(NC(C)=O)cc3)o2)c(OC)c1,inactive
10,CC(C)CS(=O)(=O)c1oc(-c2ccc(F)cc2)nc1S(=O)(=O)c1ccccc1,0.656 µM (active)
11,O=C1CC(c2ccccc2)Cc2[nH]c(=O)c(-c3nc(-c4cccc(Cl)c4)cs3)cc21 (stereo not drawn),inactive
12,O=C(Cn1c(=O)c2ccccc2n(CC(=O)Nc2ccc(Cl)cc2)c1=O)NCCc1ccccc1,14.7 µM (active)
13,CCOc1ccc(Nc2nc(-c3cccc(Cl)c3)c3c(n2)-c2ccccc2OC3)cc1,2.07 µM (active)
14,CC(C)c1ccc(NC(=O)c2cc(S(=O)(=O)NCCc3ccccc3)ccc2F)cc1,inactive
15,COc1ccccc1CNS(=O)(=O)c1cc(C(=O)Nc2cccc(C(F)(F)F)c2)ccc1F,inactive
16,O=C(Nc1ccc(F)cc1F)N1CCN(c2ccc(Cl)c(Cl)c2)CC1,inactive
17,O=C(CCCn1c(=O)c2ccccc2n(Cc2cccc(Cl)c2)c1=O)NCCc1ccc(Cl)cc1,inactive
18,O=C(CCS(=O)(=O)c1nc(-c2cccs2)cc(C(F)(F)F)n1)Nc1cc(Br)ccc1O,7.36 µM (active)
19,c1ccc(CNc2ncnc3[nH]ncc23)cc1,inactive
20,CNS(=O)(=O)c1cn(CC(=O)N2CCN(c3cccc(Cl)c3)CC2)cc1S(=O)(=O)NC,inactive
21,CCOC(=O)c1nc(Nc2ccc(C(=O)OC(C)C)cc2)c2ccccc2n1,inactive
22,COc1cccc(NC(=O)CSc2c3c(nc4ccccc24)CCCC3)c1,inactive
23,Cc1ccc(N=C2NC(=O)CC(C(=O)Nc3cc(C(F)(F)F)ccc3Cl)S2)cc1 (stereo not drawn),inactive
24,CCCc1ccc(NC(=O)C2CCN(c3cnccn3)CC2)cc1,inactive
25,Cc1ccc(-n2c(=O)c3ccc(C(=O)NCc4ccco4)cc3n(Cc3ccc(Cl)cc3)c2=O)cc1,16.5 µM (active)
26,Cc1ccc(-n2c(SCC(=O)Nc3cccc(Cl)c3)nc3n[nH]c(C)c3c2=N)cc1,inactive
27,COc1ccc(C(=O)c2cn(Cc3cccc(C)c3)c3cc4c(cc3c2=O)OCO4)cc1,inactive
28,Cc1sc2ncn(CC(=O)N3CCN(c4ccc(Cl)cc4)CC3)c(=O)c2c1S(=O)(=O)N1CCN(c2ncccn2)CC1,inactive
